Screening results: PubChem BioAssay, National Center for Advancing Translational Sciences (NCATS)
Only some compounds are listed: those with a hit (about 1.4% of all), similar ones and a draw of the others.
pAkt inh – HTS Assay for Inhibitors of Akt Phophorylation: Primary Screen | Neuro2A IGF-stimulated pAkt S473 HTRF, 20 min; hits give low values | 360,000 compounds, 0.32% hits | activity change, % for hits at 50 µM; in the data active = activity change below about -80%; inconclusive = mostly about -51% to -80%
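Neuro2A cells (4,500/well, DMEM with 0.5% FBS) were treated with compound at a single 50 µM final concentration, stimulated with 6 nM IGF for 20 min at 37 °C, and lysed. Phospho-Akt Ser473 was read by HTRF as 665/615 ratio ×10^4.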
PTAP TSG101 blk – qHTS Assay for Iinhibitors of HIV-1 Budding by Blocking the Interaction of PTAP/TSG101; Fluorescence polarization, FITC-PTAP peptide / Tsg101 binding; Potency, µM (series often up to 115 µM), most hits filed as inhibitors; 340,000 tested, under 10 active; active = well fitted inhibition curve with a large enough effect in the main read-out, with a control signal flat, not every such curve was filed as active; inconclusive = small, poorly fitted or top-dose-only effect, or effect the other way, or a change in a side signal; inactive = no such curve, though single readings can be large or run the other way
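Steps: Tsg101 binding domain dispensed (10 uM final), compounds pinned in DMSO, FITC-labeled PTAP-motif peptide added (50 nM final); after 20 min binding at room temperature, polarization measured.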
ASM inhibitor – Inhibitors of Secretory Acid Sphingomyelinase (S-ASM): qHTS; Sphingomyelin phosphodiesterase (Homo sapiens), P17405; placental ASM, HMU-PC fluorogenic substrate, 60 min; Potency, µM (top dose mostly 57.5 µM), hits mostly inhibitors; 340,000 compounds, 0.006% hits; AID 504937, 2011
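Human placenta-derived ASM preincubated with compound 10 min at room temperature, then reacted with 9 uM (final) fluorogenic HMU-PC substrate for 60 min at 37 C. Stop solution raises pH to 10; fluorescence read at Ex 386/Em 447 nm.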
Vif-A3G inh – qHTS for Inhibitors of Vif-A3G Interactions: qHTS; DNA dC->dU-editing enzyme APOBEC-3G (Homo sapiens), Q9HC16; HeLa A3G-eYFP + Vif (tagged APOBEC3G with the HIV-1 protein that degrades it), YFP fluorescence, overnight; Potency, µM (series often up to 46.1 µM), usual class: inhibitors; 410,000 compounds, 0.076% hits; note: nearly all actives have a fitted effect of over 60% in size
Target sequence (Q9HC16 whole entry, looked up): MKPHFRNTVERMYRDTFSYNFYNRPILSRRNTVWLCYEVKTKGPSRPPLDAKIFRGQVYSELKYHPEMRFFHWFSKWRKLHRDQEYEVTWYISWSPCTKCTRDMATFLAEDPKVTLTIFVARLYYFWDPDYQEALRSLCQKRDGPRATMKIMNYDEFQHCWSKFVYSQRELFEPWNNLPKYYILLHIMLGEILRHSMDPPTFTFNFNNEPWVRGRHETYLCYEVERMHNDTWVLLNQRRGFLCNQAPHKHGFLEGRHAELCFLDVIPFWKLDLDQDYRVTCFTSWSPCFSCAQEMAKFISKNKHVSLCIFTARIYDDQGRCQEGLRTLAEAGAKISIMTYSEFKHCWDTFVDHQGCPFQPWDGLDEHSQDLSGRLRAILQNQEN
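HeLa cells stably expressing Vif and C-terminally eYFP-tagged A3G, seeded overnight at 37 deg C, then exposed to compound by pintool overnight at 37 deg C. Rise in yellow fluorescence (Ex 488/Em 500-530, Acumen) marks blocked Vif-driven A3G degradation.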
ALOX12 inh – Primary qHTS assay for inhibitors of human arachidonate 12S-lipoxygenase (ALOX12): Round 2; Polyunsaturated fatty acid lipoxygenase ALOX12 (Homo sapiens), P18054; purified 12hLO, xylenol orange hydroperoxide absorbance; Potency, µM (highest dose often 108 µM), usual class: inhibitors; 580,000 compounds, 1.1% hits; AID 1671190, 2021
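Hydroperoxide product was detected by ferrous iron/xylenol orange as the 573 to 405 nm absorbance ratio. Arachidonic acid at 40 uM (final) was turned over for 30 min at room temperature by 150 nM human 12hLO, pH 7.0 Hepes buffer, after 15 min compound preincubation.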
Vif-A3F inh – qHTS for Inhibitors of Vif-A3F Interactions: qHTS; Potency, µM (highest dose often 46.1 µM); 390,000 compounds, 0.2% hits; AID 602313, 2012; HeLa A3F-eYFP + Vif (tagged APOBEC3F with the HIV-1 protein that degrades it), YFP fluorescence increase; note: nearly all actives have a fitted effect of over 65% in size
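HeLa cells stably expressing A3F-eYFP plus Vif, plated and incubated overnight at 37 deg C, then exposed to compounds overnight at 37 deg C. Blocked degradation read as raised yellow fluorescence (Ex 488/Em 500-530).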
Numbers stand for hits. Unless noted, calls come from the whole dose curve; as a rule, active = well fitted curve in the direction sought with a large enough effect; inconclusive = small, poorly fitted or top-dose-only effect, or another doubt; inactive = no such curve, though single readings can be large; an effect the other way counts as inactive or inconclusive.

For COc1ccc(NC(=O)c2cc(-c3ccc(C)o3)nc3ccccc23)cc1OC the results were pAkt inh inactive, PTAP TSG101 blk inactive, ASM inhibitor inactive, Vif-A3G inh inactive, ALOX12 inh inconclusive and Vif-A3F inh inactive.
Screening COC(=O)C(Br)(C(=O)OC)C(OC)(C(=O)OC)C(=O)OC returned ALOX12 inh 0.708µM.
Cn1ccc2c(N3CCCC3)cc3c(c21)C1CCC3C1 (stereo unspecified) was read as pAkt inh inactive, Vif-A3G inh inactive and ALOX12 inh 45µM.
`CC(C)Oc1ccc(OCCCN2CCCCCC2)cc1` gave pAkt inh inactive, PTAP TSG101 blk inactive, ASM inhibitor inactive, Vif-A3G inh inactive and ALOX12 inh 0.45µM.
COc1cc2c(cc1CN1CCN(c3ccc(C#N)cc3)C(=O)C1)CCC2 was read as ALOX12 inh inactive.
C=CCN1C(=O)c2ccc(C(=O)N(CC(C)C)c3c(N)n(CCCC)c(=O)[nH]c3=O)cc2C1=O was read as pAkt inh inactive, PTAP TSG101 blk inactive, ASM inhibitor inactive, Vif-A3G inh 7.9µM, ALOX12 inh inactive and Vif-A3F inh inconclusive.
Screening CCc1cccc(NC(=O)Cn2nc3ccc(S(=O)(=O)C(C)(C)C)nn3c2=O)c1 returned ALOX12 inh inactive.
For Fc1ccccc1/C=C1\CCCC2=C1Nc1nnnn1C2c1ccccc1F (stereo unspecified) the results were pAkt inh inactive, ASM inhibitor inactive, Vif-A3G inh inactive, ALOX12 inh inactive and Vif-A3F inh inactive.
For Cc1cc(C)c2nc(N3C(=O)C(O)=C(C(=O)c4ccco4)C3c3ccc(O)cc3)sc2c1 (stereo unspecified) the results were pAkt inh inactive, PTAP TSG101 blk inactive, ASM inhibitor inactive, Vif-A3G inh inactive, ALOX12 inh 25µM and Vif-A3F inh inactive.
Cc1cccc(N=C2NC(=O)/C(=C/C=C/c3ccco3)S2)c1 was read as pAkt inh inactive, PTAP TSG101 blk inactive, ASM inhibitor inactive, Vif-A3G inh inconclusive, ALOX12 inh 44.7µM and Vif-A3F inh inactive.
COc1ccc(CCNC(=O)c2ccnc(C(C)(C)C)c2)cc1OC was read as pAkt inh inactive, PTAP TSG101 blk inactive, ASM inhibitor inactive, Vif-A3G inh inactive, ALOX12 inh inactive and Vif-A3F inh inactive.
`Cc1ccc(CNC(=O)C23CCC(=O)N2CCS3)cc1` (stereo unspecified) gave ALOX12 inh inactive.
For COc1cccc(-c2cncnc2NCc2ccccc2OC)c1 the results were ALOX12 inh inactive.
Screening CC(C)C(=O)Nc1cccc(NC(=S)NC(=O)c2ccc3c(c2)OCO3)c1 returned pAkt inh inactive, PTAP TSG101 blk inactive, ASM inhibitor inactive, Vif-A3G inh inactive, ALOX12 inh 3.55µM and Vif-A3F inh inactive.
Screening Cc1ccc(N/N=C/C=C/c2ccccc2[N+](=O)[O-])c(C)c1 returned ALOX12 inh 15.8µM.
O=C(Cc1ccccc1Cl)N1CCC2(CC1)NC(=O)N(c1ccc(F)cc1)N2 was read as ALOX12 inh 2.2µM.
`CN1CCCC1CCNc1nccc(-c2cnn(-c3ccc(F)cc3)c2)n1` (stereo unspecified) gave ALOX12 inh inactive.
Screening CC(CC#N)N1CCN(C(=O)c2cc3ccccc3[nH]2)CC1 (stereo unspecified) returned ALOX12 inh inactive.
`CS(=O)(=O)Nc1cc(NC(=O)c2cc(-c3ccco3)on2)ccc1F` gave ALOX12 inh inactive.
For COc1ccc(OC)c(N=c2ssnc2Cl)c1 the results were pAkt inh inactive, PTAP TSG101 blk inactive, ASM inhibitor inactive, Vif-A3G inh inactive, ALOX12 inh inconclusive and Vif-A3F inh inactive.
O=C(Cc1cccc(F)c1)Nc1cccc(-c2nnc3n2CCCC3)c1 was read as ALOX12 inh inactive.
For Cn1c(=O)c2c(ncn2CC(O)COc2ccc(C#N)cc2)n(C)c1=O (stereo unspecified) the results were ALOX12 inh inactive.
`CCCCOc1ccc(C(=O)Nc2cccc3ccc(C)nc23)cc1` gave ALOX12 inh inactive.
Screening CCn1c(=O)n(CC)c2cc(S(=O)(=O)Nc3ccccc3C)c(C)cc21 returned pAkt inh -89.4%, ASM inhibitor inactive, Vif-A3G inh inactive, ALOX12 inh inactive and Vif-A3F inh inactive.
N#Cc1cccc(NC(=O)NCCNc2ccccn2)c1 was read as ALOX12 inh inactive.
Screening O=C(O)c1csc(-c2cccc(Cl)c2)n1 returned pAkt inh inactive, PTAP TSG101 blk inactive, ASM inhibitor inactive, Vif-A3G inh inactive, ALOX12 inh inactive and Vif-A3F inh inactive.
Screening Cn1c(N/N=C/c2c[nH]c3ccccc23)nc2ccccc21 returned pAkt inh inactive, PTAP TSG101 blk inactive, ASM inhibitor inactive, Vif-A3G inh inactive, ALOX12 inh 45µM and Vif-A3F inh inactive.
Screening O=C1/C(=C/c2ccc(O)c(O)c2)Oc2cc(O)ccc21 returned pAkt inh inactive, PTAP TSG101 blk inactive, ASM inhibitor inactive, Vif-A3G inh inconclusive, ALOX12 inh 11µM and Vif-A3F inh inconclusive.
CCN(Cc1ccccc1)c1ncncc1-c1nc(-c2ccccc2)no1 was read as ALOX12 inh inactive.
`CCCN1C(=O)S/C(=C/c2ccc(N3CCOCC3)o2)C1=O` gave pAkt inh inactive, PTAP TSG101 blk inconclusive, ASM inhibitor inactive, Vif-A3G inh inconclusive, ALOX12 inh inconclusive and Vif-A3F inh inconclusive.
Cc1cc(Cl)ccc1N=c1ssnc1Cl was read as pAkt inh inactive, PTAP TSG101 blk inactive, ASM inhibitor inactive, Vif-A3G inh inactive, ALOX12 inh inconclusive and Vif-A3F inh inactive.
Cc1ccc(NC(=O)CSc2ccccc2NC(=O)c2cccc(Cl)c2)cc1Cl was read as pAkt inh inactive, PTAP TSG101 blk inconclusive, ASM inhibitor inactive, Vif-A3G inh inactive, ALOX12 inh inactive and Vif-A3F inh 11µM.
O=C(Nc1c(C(=O)Nc2cccc(F)c2)oc2ccccc12)c1ccc2c(c1)OCO2 was read as pAkt inh -111.5%, PTAP TSG101 blk inactive, ASM inhibitor inactive, Vif-A3G inh inactive, ALOX12 inh inactive and Vif-A3F inh inactive.
O=C(CCc1ccsc1)NCC1CCCC1 was read as ALOX12 inh inactive.
